# Among all 53,000 sequences or so, about 3,700 (7%) were called active. The entries come from a sample that favours actives as a whole. Unmarked numbers belong to inactive results.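 How the source made its calls: active means gene knockdowns whose robust z-score for IL-1 alpha signal is at least 2 or at most -2, so actives lie on both sides; inactive means the rest.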
# Assay: Components of the Cytosolic LPS Sensing Pathway: Gene Identification via Genome-wide siRNA Screen
# Settings: RAW264.7 macrophages, IL-1a HTRF, actives lie on both sides, screened at 100 nM (by protocol), cells primed 5 h with Pam3CSK4 first
# Text: Non-canonical inflammasome activation by cytosolic LPS is a critical component of the host response to Gram-negative bacterial infection, however we lack a comprehensive understanding of the cellular processes that control this pathway. Here we describe a genome-wide siRNA screen to identify genes regulating the mouse macrophage IL-1 alpha response to cytosolic LPS.
# RAW264.7 cells were maintained in complete DMEM media, comprising DMEM with 4.5 g/L glucose, 10% FBS (Gemini Bio-Products, West Sacramento, CA), 2 mM Glutamine (Lonza) and 20 mM HEPES (Lonza), hereafter complete DMEM.
# The RNAi screen was conducted in 384-well format using the Ambion Silencer Mouse Genome siRNA Library (#4391425), which consists of three unique, nonoverlapping, nonpooled siRNAs for each of 17,000 gene targets. siRNA reagents ([…]) were stamped into 384-well white flat-bottom microplates (Corning, 3570) using a Velocity11 VPrep liquid handling system (Agilent) integrated into a BioCel robotic platform (Agilent) in columns 1-22, leaving columns 23-24 empty for negative (Ambion, Negative control #1) and positive (mouse Casp4) controls, respectively. The median value of each plate's negative control column was used to normalize sample wells, and the positive control was used to assess transfection efficiency and assay performance.
# Lipofectamine RNAiMAX Transfection Reagent ([…]; Invitrogen) was added in […] serum-free, antibiotic-free media to plate wells using a Thermo Scientific Matrix WellMate and Microplate Stacker. Plates were incubated for 45 min at room temperature to allow for the sufficient formation of siRNA-lipid complexes. Cells were seeded at a density of 1x10^4 cells per well in 20 microL media containing 20% (vol/vol) FBS without antibiotics. The final concentration of siRNA in each well was 100 nM. Cells were cultured for 48h at 37 degrees C in 5% CO2 before addition of […] of TLR ligand Pam3CSK4 for 5 hours. The medium was then removed, replaced with […] growth media and cell were transfected with […] of LipidA and TransIT-TKO (Mirus) for 24 hour. At the end of the LipidA treatment, […] of supernatant was transferred to a 384 Greiner Bio-one non-binding low volume plate and […] of IL-1a HTRF reagent (Cisbio, 62MIL1APEH) was added and incubated at room temperature overnight. The plates were read on an EnVision plate reader (PerkinElmer). Cell viability was measured by adding 20ul Cell Titer Glo to the original plate and running a luminescence read on the EnVision. The quantified IL-1a signal for each siRNA gene-targeted well was divided by the median of the negative control wells and multiplied by 100 to achieve a negative control normalized value for each well/siRNA. This normalized value was then used to generate a robust z-score by first taking the log of each value and then by subtracting the median and dividing by the […].
row,Sequence,z-score
1,GCUCGUUCGCCUAGAAUUGTT against Mycbp,0.529
2,AGGAAAGAAAAUAUGCUGATT against Cox17,1.12
3,GGAGGAAUCAAAGGCUCCUTT against Slc39a5,-0.319
4,CCCAUCGAUCCAUCACAUUTT against Olfr63,-1.47
5,GGCCAUUCACGUUUUACUCTT against Ric8b,-1.02
6,CAGGAAAUUAGCGAUGUGGTT against Abl2,0.206
7,GGAACAGUCUGAAAUACACTT against Usp18,-0.907
8,UAUCGUCCACAACUACUCATT against Epn1,1.14
9,GCCGGUUGGAACAAAAGGCTT against E130018O15Rik,0.993
10,CGGCACUGACUUAUUGUUCTT against Olfr574,0.886
11,GGAAAUCGAGCAUGUCUUCTT against Stk32c,2.21 (active)
12,GGGCUAUCUAUCAUAGUUUTT against Scp2,1.17
13,GCCUCAGUUUGAAAUUGUUTT against Tbrg1,-0.695
14,GCUAUCAUGAAGCUAAAUGTT against Igf2bp1,0.267
15,GGUCUCUGUAGAGAUGGCATT against 6820408C15Rik,-2.52 (active)
16,GGGAACCAGCCAGUUCAAGTT against Ap1g2,1.39
17,GGAUUCUGGGCUGAAUGGGTT against Pcdh18,-0.491
18,GGAUGAAAUUGGAAAGGGCTT against Camkk2,-0.0472
19,GGACCAAAAGGAAAAUCCATT against Kcnj6,-1.05
20,CCAGCGAUCUUCCCAUUCUTT against Ccr8,-0.844
21,GGAAGAAAGAGAGGUGUGATT against Nxf2,-2.26 (active)
22,GCAUAAUAGCGCAAGCUACTT against Ifi47,0.0047

row,Sequence,z-score
1,GCAAACUGUCCUAUCUUGGTT against Cacna1d,0.84
2,CGACCUAACCAACAUGCUUTT against Asap3,0.0248
3,GCAUGAUCAAAUUGUAUCUTT against Nde1,-2.21 (active)
4,GGAAAGUGCAUCAUAGACATT against Thrb,0.153
5,GGCUGUUUUUACCCUACUUTT against Vmn1r72,-0.441
6,GGAGUCCCAGGACAUGAAATT against Pou5f1,0.333
7,GGUUCAUCUUUCAAAUCUATT against Kpna4,-0.676
8,GGAUACAGUUUCUGAAAUCTT against Mlxipl,2.6 (active)
9,GGAAGGUGUCUGUAAUAUATT against Slamf9,-0.0451
10,GCCGGAUUGAGAUCUCUAUTT against 1500015L24Rik,0.734
11,GGCACUGCUAUUAACUACATT against 4933414I15Rik,-0.906
12,GCAAUGGUGGUUCUAAUAUTT against Cmya5,-0.00244
13,GGUCAUUCUAAUGACAAUCTT against Atg14,-0.014
14,GGAUUAGGAUCAGCAGGAUTT against Accs,1.01
15,ACUUCACCAUGGUACCCGGTT against Tspo,1.06
16,GGAAGUAACAUGCUUCUAGTT against Ccdc42,0.75
17,CCAGUCCAUUGAAUAGUUCTT against Papola,0.329
18,GGUGGUGGGUCCAAUUUUUTT against Jpt1,0.411
19,AGGUCAAUAAAGAGUGUGATT against Fam25c,-1.66
20,GCCUGGAAUCUCUUCAUGUTT against Pde3a,0.679
21,GGACACAUAAUGUCUACCUTT against Unc93a,-0.629
22,GUCUGUCAUUUGUGGAAAUTT against Olfr1495,-2.17 (active)

row,Sequence,z-score
1,CCGAGCUAGAUCAGCUAUUTT against Mertk,-1.45
2,GCCGAACGUGUUUAAACUCTT against Psd3,0.0404
3,CCUGCAUUAUUUAUGAAAGTT against Mfap3l,-0.449
4,GGAGAAGCUCAUCUCUCUGTT against Rfx2,-1.35
5,CGUAGUCGAUUCAGGAGAGTT against Gm10439,-0.356
6,GCCGUUUCGUGUGGUAUUUTT against Tm4sf1,-2.64 (active)
7,GACCCAGGCUCUGCUCUUUTT against Olfr1413,0.413
8,GUGAUGUGGCCAUGUCAAUTT against Olfr641,-2.61 (active)
9,GUGGUCUUUAUCGGCAUGATT against Slc35c1,0.287
10,GGCGUGUAUGUCAAAAAUATT against Grip1,-0.201
11,CCAAGACUCUUUAUUCAACTT against Rasip1,0.774
12,CCUUGUUUUUCACAAAUCATT against Usp7,-0.182
13,GGCCUAGACAUACAUGAAATT against Bnip3l,2.93 (active)
14,GGGAGAAUCUAACUAAGCCTT against Sirt7,0.383
15,GGUCAAGGAGUUCAUUCUGTT against Matn2,-1.33
16,GGUAUCCUCUCUUGUCUUGTT against Clec9a,-0.0393
17,GGAAGAACCCUGCUACAUCTT against Mrpl37,0.764
18,GCAUCUCUCUAAUAGCCUUTT against Nop16,1.24
19,GGAAGCUUACAUUGUGAAGTT against Unc5c,-0.735
20,GGACUCAAGAGAAAUUCAATT against Nod2,2.19 (active)
21,CCAAAUGCUUAUCUCUACATT against Dock6,0.00388
22,GGGAUUCUGUCUGCACUGUTT against Olfr1145,-2.51 (active)

row,Sequence,z-score
1,GGACAUCAAGAAGGACAAATT against Ppp2r5d,0.874
2,GGAACUUGAGGUUUUCUGGTT against Spag17,-1.89
3,GGUGAUCAAGGACAUUUAATT against Psma5,0.0545
4,GCCUCAAUAAAUUGUCAGCTT against Slc25a17,-0.0131
5,GGCUGUGGUGCUCAAUAAGTT against Clstn2,-1.29
6,GCAUUGUGCUGAUGUGCGGTT against Ap1ar,3.01 (active)
7,GGAAACUGGUGCUACAUUATT against Usp10,0.747
8,CGAUCUGUGAUUGAACCACTT against Pak1,-0.0456
9,GGUGCAAAUGUUCUCAUCUTT against Mfsd4b1,2.11 (active)
10,GCAUAGAUUGAUGGCUAAUTT against Chd8,1.18
11,GGGUUACCUCCUGACUGUUTT against Olfr930,-1.9
12,GGCUGCACAAAGAUGUUCATT against Yy1,2.46 (active)
13,GGAUUUGUCAUCCACUUCUTT against Sez6,-1.79
14,GCCAUUCUCCAACAAUCGATT against Evc,-1.69
15,GCUAAAAACAACUAGGAAATT against Wdr60,0.391
16,GGUCAUGGAUGUCACAGAGTT against Mink1,-2.17 (active)
17,GAGAACAAGCCUAAGCCCATT against V1rb5,1.44
18,GGACUUUACAGACACUUUUTT against Kdm1b,-1.57
19,GCUACAUGAUGUUCAUACUTT against Srpx,0.38
20,GGAAACCUGGAAACAGUUUTT against Apol7c,0.377
21,GGCUGGAACCCUAAUUUCUTT against Tpo,1.32
22,CCCACCUUCCAAAAGGAUCTT against 5031434C07Rik,-0.882

row,Sequence,z-score
1,CCUCAUGCAGCUCAAUCUATT against Prelp,-2.41 (active)
2,GGAUCCUGUUAAGAUUAUCTT against Phykpl,-0.0411
3,GGGAAAAGCAAACACUAAUTT against C1d,-1.84
4,GGUCUGUGCAAGCAAAUCGTT against Cacng2,-0.153
5,GCCAAUAAUCCACAGGCAATT against Ryk,-0.577
6,GGUACAACAAAAAUGUGACTT against Vmn1r73,-1.39
7,GCAACGAAGUGAAUUUGUUTT against Epha5,-0.139
8,GGUGAUUCAGAUAAAAGAGTT against Mbtps1,0.265
9,GGAGGUUACAUAACAGGUGTT against Itsn2,1.86
10,GCUAUGAAAGAGGGAAGCUTT against Cyp2c54,0.164
11,GCAUUUGGAAUUUACCAUGTT against Wdr47,1.13
12,GUUGUAUUUCUUUGUCCUCTT against Olfr1097,2.21 (active)
13,GGAAGCAAGUAUCCCGAAUTT against Snhg11,-2.58 (active)
14,GCGAUGCACUGUGUAAACUTT against Ccr6,0.772
15,GGGCCUUUAGUCCUCAAAGTT against Psmg3,0.387
16,AUAUCAGACUGACAUAGCATT against Obox5,2.47 (active)
17,CGGAUUCGUCUGUUUUCUGTT against Ddi2,1.97
18,GCUUCAUGCACGGUUCUAUTT against Cib2,1.65
19,GCUGAGUUGACUCCUACUGTT against Mcpt1,-2.23 (active)

# — PubChem BioAssay AID1508600 (Functional Genomics Laboratory (NCATS/FGL), 2020)
